In PubChem BioAssay (NCATS):
Results filed as inconclusive are left out. Active and inactive are the calls of the source. The call rests on the fitted dose curve; in most records, active means well fitted cell-killing curve with a large enough effect; inconclusive means small, poorly fitted or top-dose-only effect; inactive means no such curve, though single readings can be large or run the other way.

Experiment: qHTS of pediatric cancer cell lines to identify multiple opportunities for drug repurposing: Primary screen for SK-N-SH cells (AID 1347098); further: nearly all actives have a fitted effect of over 65% in size
Details: SK-N-SH viability, CellTiter-Glo luminescence, 48 h; series mostly up to 57 µM
Text: Drug repurposing or repositioning has been offered as a strategy for drug development in oncology programs. This approach has special potential for childhood cancers and other rare or orphan diseases, where the expected return on new drug development has been a disincentive to pharmaceuticals.
In this project we exploit the poly-pharmacology of drugs to discover new indications via phenotypic screening of a panel of 19 well-characterized cell lines derived from solid tumors seen in children and adolescents. The goal is to identify approved drugs with previously unrecognized anticancer properties that has the potential to reveal new mechanisms and biological processes involved in carcinogenesis or drug resistance. We employed a titration-based paradigm (quantitative high-throughput screening or qHTS), where all compounds were tested at multiple concentrations for their effect on cell viability. Concentration-response curves (CRCs) were derived directly from the primary screen, and both potency and efficacy values were used to identify compounds with robust bioactivity profiles. We screened the NIH Chemical Genomics Center (NCGC) Pharmaceutical Collection (NPC) and Mechanism Interrogation Plate (MIPE) small molecule collections of approved and investigational compounds against these cell lines; and measured metabolically active cells after 48 hours of compound treatment as a proxy for cell viability.
Assay Submitter: Nathalia J. Martinez, National Center for Advancing Translational Sciences, National Institutes of Health, Rockville, MD, USA; email: natalia.martinez@nih.gov
[1] Shen, M et al. Quantitative high-throughput phenotypic screening of pediatric cancer cell lines identifies multiple opportunities for drug repurposing. Oncotarget 2017 Dec 19;9(4):4758-4772. PMID 29435139.
The cells were obtained from University of North Carolina (UNC), Pediatric Preclinical Testing Program (PPT), and Coriell Institute (CI).
qHTS cell viability assay:
Cells were assayed in growth media at a density of 500-1,000 cells/well. Five microliters of cells were dispensed into 1,536-well, white, solid-bottom, TC-treated plates (Greiner Bio One) using a multidrop dispenser and incubated at 37 degrees C, 5% CO2, under a humidified atmosphere for 5 hours. Twenty-three nanoliters of compounds and controls (neutral control DMSO or positive control bortezomib at final concentration of 2.3 µM) were subsequently transferred by Kalypsys pintool. For primary screens, the MIPE collection was tested at 11-point dilutions (final concentrations range from 0.78 nM to 46 µM) and the NPC collection at 8-point dilutions (final concentrations range from 0.59 nM to 46 µM). Compounds tested in follow-up screens were assayed at 11-point dilutions. Cells were incubated for 48 hours, followed by addition of 3 µL of CellTiter-Glo (Promega). After a 15 min incubation at room temperature, samples were analyzed for luminescence intensity using a ViewLux High-throughput CCD imager equipped with clear filters.
Potency means the concentration at half of the fitted maximal effect.

SMILES | Potency
COC(=O)C[C@](O)(CCCC(C)(C)O)C(=O)O[C@@H]1C(OC)=C[C@]23CCCN2CCc2cc4c(cc2[C@H]13)OCO4 | inactive
O=C(c1ccc(Nc2nccc(-c3cc4ccccc4s3)n2)cc1)N1CCC(N2CCCC2)CC1 | 19.2 µM (active)
Cc1cccc(C=NNc2cc(N3CCOCC3)nc(OCCc3ccccn3)n2)c1 | 24.1 µM (active)
CC(NCc1ccc2c(c1)nc(NC(=O)c1ccc(-c3cn[nH]c3)s1)n2CC(C)(C)O)C(C)(C)C (stereo not given) | 0.961 µM (active)
COC(=O)[C@]12CCC(C)(C)C[C@@H]1[C@@H]1C(=O)C=C3[C@@]4(C)C=C(C#N)C(=O)C(C)(C)[C@@H]4CC[C@@]3(C)[C@]1(C)CC2 | 1.92 µM (active)
CC(C)c1noc(N2CCC(COc3ccc(-c4ccc(S(C)(=O)=O)cc4)nc3)CC2)n1 | inactive
Nc1ccc(C(=O)c2cc3c(ccc4ccccc43)[nH]2)cc1 | 7.64 µM (active)
CNC(=O)c1ccc(-c2cnc3ncc(Cc4ccc5ncccc5c4)n3n2)cc1F | inactive
Nc1nc(Nc2ccc(S(N)(=O)=O)cc2)nn1C(=O)c1c(F)cccc1F | 8.57 µM (active)
O=C1CCC[C@@H]2[C@H]3CCC[N+]4([O-])CCC[C@@H](CN12)[C@@H]34 (stereo not given in full) | inactive
CN1c2cc(O)c(N=NC(N)=O)cc2CC1S(=O)(=O)O (stereo not given) | inactive
CCn1cc(-c2ccnc3[nH]c(-c4cccc(CN(C)C)c4)cc23)c(-c2ccc(NC(=O)N(C)C)cc2)n1 | 3.04 µM (active)
CCOc1cc2ncc(C#N)c(Nc3ccc(F)c(Cl)c3)c2cc1NC(=O)C=CCN(C)C | 0.341 µM (active)
COC(=O)c1ccc2c(C(=Nc3ccc(N(C)C(=O)CN4CCN(C)CC4)cc3)c3ccccc3)c(O)[nH]c2c1 | 6.07 µM (active)
CC(C)[C@H](C(=O)Nc1ccc(C(=O)NO)cc1)c1ccccc1 | 2.41 µM (active)
CC(C)(C)c1cnc(CSc2cnc(NC(=O)C3CCNCC3)s2)o1 | 1.52 µM (active)
CCN1CCN(CC(=O)Nc2ccc(-c3cccc4c(=O)cc(N5CCOCC5)oc34)c3sc4ccccc4c23)CC1 | 6.07 µM (active)
Cc1[nH]nc2ccc(-c3cncc(OC[C@@H](N)Cc4ccccc4)c3)cc12 | 1.52 µM (active)
Cc1ccc(-c2ncn(-c3ccc(Nc4nccc(-c5cccc(N6CCOCC6)c5)n4)cc3)n2)cn1 | 0.383 µM (active)
Nc1cc(C(F)(F)F)c(-c2cc(N3CCOCC3)nc(N3CCOCC3)n2)cn1 | 0.482 µM (active)

SMILES | Potency
O=c1[nH]nc(Sc2ncc([N+](=O)[O-])s2)n1-c1ccc2c(c1)OCCO2 | 12.1 µM (active)
Cc1cc(Nc2cc(NC(=O)c3c(Cl)cccc3Cl)ccn2)nc(N)n1 | 6.07 µM (active)
Cc1cc(N2CCOCC2)cc2[nH]c(-c3c(NC[C@@H](O)c4cccc(Cl)c4)cc[nH]c3=O)nc12 | 0.215 µM (active)
CCC[C@H](NC(=O)C(C#N)=Cc1cccc(Br)n1)c1ccccc1 | 24.1 µM (active)
O=C(O)c1ccc2c(c1)nc(Nc1cccc(Cl)c1)c1ccncc12 | 12.1 µM (active)
Cc1ccc(C(=O)Nc2cccc(C(F)(F)F)c2)cc1-c1ccc2nc(NCCN3CCOCC3)ncc2c1 | 9.61 µM (active)
CC(=O)SC[C@@H](C)C(=O)N1CCC[C@H]1C(=O)N[C@@H](Cc1ccccc1)C(=O)O | inactive
NC(=O)Nc1cc(-c2cccc(F)c2)sc1C(=O)N[C@H]1CCCNC1 | 1.71 µM (active)
CC(=O)Nc1sc2c(c1-c1nc3ccccc3s1)CNC2 | 1.21 µM (active)
Cn1cc(-c2[nH]c3cc(NC(=O)[C@H](N)C4CCCCC4)cc4c3c2C=NNC4=O)cn1 | 19.2 µM (active)
COc1cc(Nc2ncc(F)c(Nc3ccc4c(n3)N(COP(=O)(O)O)C(=O)C(C)(C)O4)n2)cc(OC)c1OC | 4.29 µM (active)
CCN(CC)CCCCNc1ncc2cc(-c3cc(OC)cc(OC)c3)c(NC(=O)NC(C)(C)C)nc2n1 | 6.81 µM (active)
CN1CC[C@@H](c2c(O)cc(O)c3c(=O)cc(-c4ccccc4Cl)oc23)[C@@H](O)C1 | 0.0764 µM (active)
Nc1ccccc1NC(=O)c1ccc(CNc2nccc(-c3cccnc3)n2)cc1 | 2.41 µM (active)
COc1ccc2c(OCc3nnc4ccc(-c5ccccc5)nn34)ccnc2c1 | inactive
CCn1nnc2c(N3CCOCC3)nc(-c3ccc(NC(=O)Nc4ccc(C(=O)N5CCN(C)CC5)cc4)cc3)nc21 | 8.57 µM (active)
Cc1cnc(Nc2ccc(F)cc2Cl)nc1-c1c[nH]c(C(=O)N[C@H](CO)c2cccc(Cl)c2)c1 | 17.1 µM (active)
C=CC(=O)Nc1cc2c(Nc3ccc(F)c(Cl)c3)ncnc2cc1OCCCN1CCOCC1 | 2.73 µM (active)
c1cc(-c2cnn3cc(-c4ccc(OCCN5CCCCC5)cc4)cnc23)ccn1 | 21.5 µM (active)
COc1cc2c(Oc3ccc(NC(=O)C4(C(=O)Nc5ccc(F)cc5)CC4)cc3F)ccnc2cc1OCCCN1CCOCC1 | 2.41 µM (active)
